This is an account of results in PubChem BioAssay AID2288 (National Center for Advancing Translational Sciences (NCATS), 2010).

Structures are written as SMILES. Out of some 340,000 compounds screened, fewer than 10 were called active. Inconclusive results (about 2%) are left out. Calls follow the shape of the dose curve; as a rule, active = well fitted curve in the direction sought with a large enough effect; inconclusive = small, poorly fitted or top-dose-only effect, or another doubt; inactive = no such curve, though single readings can be large or run the other way. Only a sample is shown.

The experiment can be described thus: qHTS Assay for Modulators of miRNAs and/orActivators of miR-21.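 Also: miR-21 action dims this reporter so a rising signal means less miR-21 action.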 The following applies: HeLa miR-21 FLuc reporter, luciferase, 48 h; series mostly up to 38.3 µM. An excerpt: MLSCN Grant: 1 R21 NS059478-01 Assay Provider: Qihong Huang, The Wistar Institute NCGC Assay Overview: MicroRNAs (miRNAs) are endogenously encoded small (~20-25 nucleotides), nonprotein-coding RNAs that are involved in post-transcriptional repression of target messenger RNAs (mRNAs) (Le and Hannon, 2004). Estimated to be involved in the regulation of 30% of all protein-coding mRNAs (Filipowicz et al., 2008), miRNAs play a significant role in many biological processes including cellular differentiation and tissue development (Ghildiyal and Zamore, 2009).
NCGC Assay Protocol Summary: Reagents: HeLa cells stably expressing firefly luciferase (FLuc) under the control of a CMV promoter (upstream) and a miR-21 binding sequence directly downstream of the gene. These cells endogenously express miR-21. Control compounds used were compound C3 (provided by collaborator), N6-phenyladenosine (MP Biomedicals, 0215379625), and DMSO. Assay Summary: 6uL of HeLa miR-21-FLuc cells in assay buffer (DMEM, Invitrogen #21063-029; 10% FBS, HyClone #SH30071.03) were dispensed at 2000cells/well (3.3 x 10^5 cells/mL) into Greiner solid-white TC-treated 1536-well plates using a Multidrop Combi (Thermo Fisher Scientific). Plates were incubated for one hour at 37 degree Celsius, 95% humidity, 5% CO2. These assay plates were then treated with 23nL of compound or DMSO using a Kalypsys pin tool, which allows for delivery of a 24-point titration of each compound to the assay plate, with a final compound concentration ranging from approximately 40uM to 5pM. Assay plates were then incubated for 48 hours. After incubation, plates were allowed to come to RT for one hour prior to delivery of 3uL of 3X luciferase detection reagent. After a 15 minute incubation to allow for cell lysis, luciferase activity was measured using a ViewLux CCD imager (PerkinElmer), with an average exposure time of 2-12 seconds. Keywords: NIH Roadmap, MLPCN, MLSMR, qHTS, miR-21, microRNA, firefly luciferase, FLuc.
(In qHTS, concentration-response curves come from the screen itself.)
As for `CSc1ncc(C(=O)NCc2ccccc2Cl)c(C(F)(F)F)n1`, the molecule was called inactive.

As for `COc1ccc(CC(=O)Nc2nnc3n2CCS3)cc1OC`, the molecule was called inactive.

Regarding `Cc1ccc(-c2nn(CCC(=O)Nc3ccc(Cl)c(Cl)c3)c(=O)c3ccccc23)cc1`, the molecule was called inactive.

Take `CCC(=O)Nc1ccccc1-c1nc2ccccc2n(CC(=O)Nc2ccc(C)c(C)c2)c1=O`: the molecule was classed as inactive.

For the molecule `CCN1CCc2nc3sc(C(=O)Nc4ccccc4OC(F)(F)F)c(N)c3cc2C1`, the molecule was called inactive.

Consider `CCOC(=O)c1cc(NC(=O)c2ccc(F)cc2)c(=O)n2c1oc1ccccc12`, for which the result was inactive.

In the case of `CCOc1ccc(N(CC)S(=O)(=O)N2CCCC(C(=O)NCc3ccc(SC)cc3)C2)cc1` (centres undefined), the call was inactive.

On to `COc1ccc(CNC(=O)CSc2n[nH]c(-c3ccc(F)cc3)n2)cc1`, for which the result was inactive.

Take `COc1ccc(CN2C(=O)C(NC(=O)c3cccc(C)c3)(C(F)(F)F)N=C2c2ccccc2)cc1` (centres undefined): the molecule was classed as inactive.

In the case of `Cc1c(Cl)cccc1NC(=O)C(=O)NCCc1csc2nc(-c3ccccc3F)nn12`, the molecule was classed as inactive.

Take `COCCNC(=O)CSc1c(C)cnc2c1c(=O)n(C)c(=O)n2C`: the molecule was classed as inactive.

Consider `O=C(c1ccccc1F)N1CCC(c2nc3c(nnn3Cc3cccc(F)c3)c(=O)[nH]2)CC1`, for which the molecule was classed as inactive.

With `COc1ccc(OC)c(NC(=O)CSC2=Nc3ccccc3C3=NC(CC(=O)NCc4ccc(F)cc4)C(=O)N23)c1` (centres undefined), the outcome was inactive.

Take `COc1ccccc1-c1nnc(SCC(N)=O)o1`: the call was inactive.

Take `COc1cc(NS(=O)(=O)c2ccc3c(c2)OCC(C(=O)N2CCCC2)O3)cc(OC)c1` (centres undefined): the molecule was classed as inactive.

In the case of `Cc1ccc(C)c(NC(=O)CSC2=Nc3ccccc3N=C(c3ccc(F)cc3)C2)c1`, the result was inactive.

As to `Cc1cc(C)cc(NC(=O)Cc2csc(C)n2)c1`, the molecule was classed as inactive.

Regarding `CCc1nccn1S(=O)(=O)c1cc(Br)ccc1Br`, the result was inactive.

For the molecule `CC(=O)Nc1ccc(NC(=O)CSc2nnc3c4cc(Br)ccc4n(C)c3n2)cc1`, the outcome was inactive.

For the molecule `Cc1ccc(C)c(CNC(=O)c2cc3ccccn3n2)c1`, the call was inactive.

In the case of `Cc1ccc(C)c(Cn2c(C)c(CNCc3ccc(F)cc3)c(C(=O)O)c2C)c1`, the result was inactive.

On to `CCOC(=O)c1ccc(NC(=O)CSc2nc3c([nH]c4ccccc43)c(=O)n2C)cc1`, for which the result was inactive.

As for `CCc1ccc(-n2nnc(-c3nc(-c4ccccc4)no3)c2C)cc1`, the call was inactive.

For `O=C(NCCCN1CCN(c2cccc(Cl)c2)CC1)c1nnc(Cc2ccc(F)cc2Cl)o1`, the call was inactive.

Regarding `CCNC(=O)CC1C(=O)N(c2ccc(F)cc2)C(=O)N1Cc1ccc(C)cc1` (centres undefined), the molecule was classed as inactive.

Consider `CCOC(=O)c1[nH]c(C)c(CCC(=O)NCc2ccccc2C)c1C`, for which the outcome was inactive.

With `COc1ccc(NC(=O)COCc2cc(-c3ccco3)on2)cc1`, the outcome was inactive.

On to `O=C(CCSCc1cccc(F)c1)NCc1ccccc1`, for which the molecule was called inactive.

For `CN(Cc1ccccc1)c1ccc(-c2nc(-c3ccccc3)no2)cc1[N+](=O)[O-]`, the outcome was inactive.

With `Cc1ccc(C(=O)Nc2cc3c(cc2N2CCCC2)n(C)c(=O)c(=O)n3C)cc1`, the molecule was called inactive.

For the molecule `CCCOC(=O)c1c(NC(=O)c2cc3nc(-c4ccc(OC)cc4)cc(C(F)(F)F)n3n2)sc2c1CCCC2`, the molecule was classed as inactive.

As for `Cc1ccc(-c2nc(CS(=O)(=O)CC(=O)NCc3ccccc3Cl)c(C)o2)cc1`, the result was inactive.

`Cc1nn(C(C)C(=O)NCCc2ccccc2)c(=O)c2c1sc1ccccc12` (centres undefined): the call was inactive.

For `CCN(C(=O)Cn1cc(S(=O)(=O)N2CCN(c3ccccc3F)CC2)c2ccccc2c1=O)c1ccc(C)c(C)c1`, the molecule was classed as inactive.

On to `CCOC(=O)c1cccc(NC(=O)c2cc(S(=O)(=O)N3CCCC(C)C3)cn2C)c1` (centres undefined), for which the molecule was classed as inactive.

In the case of `COc1ccc(-c2[nH]c3c(c2-c2c(-n4cccc4)n(C)c(=O)n(C)c2=O)c(=O)n(C)c(=O)n3C)cc1`, the outcome was inactive.

In the case of `O=c1c2cccnc2n(Cc2cccc(F)c2)c(=O)n1Cc1ccccc1Cl`, the outcome was inactive.

With `Cc1ccc(-c2nc(Cn3c(=O)cc(-c4ccccc4)c4c(C)nn(C)c43)c(C)o2)cc1`, the call was inactive.

Consider `COC(=O)c1c(NC(=O)C(C)Oc2ccc(Cl)c(C)c2)sc(C)c1C` (centres undefined), for which the call was inactive.

With `Cc1cccc(Cn2c(SCc3ccc(C(=O)N4CCC(C)CC4)cc3)nc3ccncc32)c1`, the call was inactive.

Turning to `CCc1cnc2c(c1SCC(=O)c1ccccc1)c(=O)n(C)c(=O)n2C`, the outcome was inactive.

With `CC(C)c1ccc(NC(=O)c2ccc(Cn3nc(N4CCN(c5ccccc5)CC4)ccc3=O)o2)cc1`, the result was inactive.

As for `Cc1ccc(-c2nnc3c4ccccc4c(C)nn23)cc1NC(=O)c1cccc(Br)c1`, the outcome was inactive.

Regarding `CC(=O)c1ccc(NC(c2ccc(F)cc2)c2nnc(-c3ccccc3)o2)cc1` (centres undefined), the call was inactive.

Take `CCN(C(=O)Cn1cnc2sc(C)c(S(=O)(=O)N3CCN(c4ncccn4)CC3)c2c1=O)c1ccccc1F`: the molecule was classed as inactive.

For `Cc1cccc(N2CCN(C3=C(c4ccccc4)C(=O)c4ccccc43)CC2)c1C`, the call was inactive.

Regarding `COc1cccc(NC(=O)c2csnn2)c1`, the call was inactive.

Turning to `N#C/C(=C\c1cccc(F)c1)c1nc(-c2cc3c(ccc4ccccc43)oc2=O)cs1`, the call was inactive.

Consider `CC(=O)c1ccc(NC(=O)C2CCN(S(=O)(=O)c3c(C)noc3/C=C/c3ccc(C)cc3)CC2)cc1`, for which the molecule was called inactive.

`CCOc1ccccc1C(=O)NC1(C(F)(F)F)C(=O)Nc2c1c(=O)[nH]c(=O)n2-c1ccc(F)cc1` (centres undefined): the call was inactive.

As to `O=C1CN(C(=O)Nc2ccccc2C(F)(F)F)C(c2ccccc2)c2c(sc3c2CCCC3)N1` (centres undefined), the outcome was inactive.

Turning to `O=C1OC(C(=O)Nc2cccc(Br)c2)Cc2ccccc21` (centres undefined), the result was inactive.

Regarding `O=C(CCOc1ccccc1)N(Cc1cccnc1)c1nc2ccc(Cl)cc2s1`, the result was inactive.

Consider `CC(C)(C)NC(=O)CSc1nc(-c2ccc(F)cc2)cc(C(F)(F)F)n1`, for which the outcome was inactive.

As for `O=C(CSc1nc2nccnc2c(=O)n1CCc1c[nH]c2ccccc12)Nc1ccccc1F`, the molecule was called inactive.

As for `Cn1c(SCC(=O)N2CCCc3ccccc32)ncc(C(=O)Nc2ccc(F)cc2)c1=O`, the outcome was inactive.

Consider `Cc1ccc(Cl)cc1N(C)C(=O)Cn1nc(Cc2cccnc2)c2ccccc2c1=O`, for which the molecule was called inactive.

As to `COc1ccc(SCc2cc(=O)c3ccc(C)c(C)c3[nH]2)cc1`, the molecule was classed as inactive.

For the molecule `Cc1cccc(OCCSc2nc3ccccc3n2CC(=O)N2CCCCC2)c1C`, the call was inactive.

`COc1ccc(NC(=O)C(c2ccccc2)N2Cc3ccccc3C2=O)cc1` (centres undefined): the molecule was called inactive.

For the molecule `CCCN1CN=C(NS(=O)(=O)c2ccc(NC(C)=O)cc2)NC1`, the result was inactive.

Take `COc1ccc(-c2nn3c(=O)cc(CN4CCN(C(=O)c5ccc(OC)c(OC)c5)CC4)nc3s2)cc1`: the outcome was inactive.

`CCOC(=O)c1c(C)[nH]c(C)c1S(=O)(=O)N(C)CC(=O)N1CCN(c2ccccc2)CC1`: the molecule was called inactive.

On to `COc1ccc2c(c1)c(=O)c(C(=O)c1ccccc1)cn2CC(=O)Nc1ccc2c(c1)OCCO2`, for which the outcome was inactive.

`Cc1ccc(CNS(=O)(=O)c2ccc(C(=O)N(C)C)s2)cc1`: the molecule was classed as inactive.

For `COc1ccc(-c2c3c(=O)n(C)c(=O)n(C)c3c3c(C)nc4ccccc4n23)cc1`, the molecule was classed as inactive.

`Cc1ccc(CN(C(=O)COc2ccc(Cl)cc2C)C2CCS(=O)(=O)C2)o1` (centres undefined): the molecule was classed as inactive.

Take `Cc1ccc(NC(=O)c2ccc3[nH]c(C)cc(=O)c3c2)c(C)c1`: the result was inactive.

With `Cc1ccccc1CCNC(=O)C1CCN(c2nc3ccccc3nc2C(F)(F)F)CC1`, the outcome was inactive.

For `COC(=O)c1ccc(NC(=O)CCc2c(C)nn(-c3ccc(N4CCCC4)nn3)c2C)cc1`, the molecule was classed as inactive.

`Cc1cc(C)cc(NC(=O)c2cnc3sc(N4CCCC4)nn3c2=O)c1`: the outcome was inactive.

Regarding `O=C(Cn1cnc2c(oc3ccccc32)c1=O)Nc1ccc(OC(F)(F)F)cc1`, the molecule was called inactive.

Consider `COc1ccccc1C(=O)OCc1cc(=O)n2nc(-c3cccs3)sc2n1`, for which the call was inactive.

On to `Cc1ccc(-c2nnc(SCc3ccccc3C)o2)cc1`, for which the molecule was called inactive.

Regarding `CCN(CC)C(=O)CSc1nc2ccsc2c(=O)n1Cc1ccccc1Cl`, the molecule was called inactive.

Consider `COc1ccc(CCNCc2c(C(=O)O)c(C)n(Cc3cccc(C)c3)c2C)cc1OC`, for which the outcome was inactive.

Regarding `COc1ccc(-n2c(=O)c3c(c4cc(OC)ccc4n3C)n(Cc3cccc(C)c3)c2=O)cc1`, the result was inactive.

On to `COc1ccc(OC)c(CCNC(=O)CCCn2c(=O)c3cccn3c3cccnc32)c1`, for which the outcome was inactive.

Take `Cc1nn2c(=O)cc(COC(=O)c3cccc(NC(=O)COc4ccccc4Cl)c3)nc2s1`: the outcome was inactive.
